Screening results as filed in PubChem BioAssay.
A selection: hits, their analogues and other compounds. The true share with any hit is near 2%.
CHO-K1 Ca PAM – nonselective activator or artifact in parental CHO-K1 calcium assay; activation, % at 3 µM; 360,000 compounds, 0.02% hits; ATP EC20, Fluo-8 calcium fluorescence; 0% at ATP EC20, 100% at ATP max;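 active = activation above the run cutoff, the mean activation of all test compounds plus 3 SD, cut at about 40% in these data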;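 note: peak over basal fluorescence ratio in a 140 s read after ATP addition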
CHRM4 agonist – agonists of human muscarinic M4 receptor (CHRM4) | P08173 | CHO-K1 hM4/Gqi5, Fluo-8 calcium fluorescence; vehicle 0%, full acetylcholine response 100% | activation, % at 3 µM | 360,000 compounds, 0.14% hits | AID 624127;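 active = activation above the run mean over all test wells plus 3 SD, cut at about 32% in these data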;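 note: peak over basal fluorescence ratio per well then scaled between controls; 0% = DMSO wells and 100% = acetylcholine at EC100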
Target sequence (P08173 whole entry, looked up): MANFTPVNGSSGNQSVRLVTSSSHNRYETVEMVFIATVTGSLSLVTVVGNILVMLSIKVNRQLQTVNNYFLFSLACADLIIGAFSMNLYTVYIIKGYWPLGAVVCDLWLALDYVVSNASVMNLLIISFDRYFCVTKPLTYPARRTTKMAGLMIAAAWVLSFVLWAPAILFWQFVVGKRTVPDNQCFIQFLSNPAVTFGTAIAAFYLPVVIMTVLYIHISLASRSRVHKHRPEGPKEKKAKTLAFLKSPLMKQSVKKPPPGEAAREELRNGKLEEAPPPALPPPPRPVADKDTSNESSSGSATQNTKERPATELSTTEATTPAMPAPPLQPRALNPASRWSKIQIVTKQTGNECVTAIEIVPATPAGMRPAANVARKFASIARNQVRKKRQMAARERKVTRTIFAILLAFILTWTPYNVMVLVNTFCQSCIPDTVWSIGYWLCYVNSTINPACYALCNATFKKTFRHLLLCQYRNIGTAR
M4 antag – CHRM4 antagonism in calcium assay; P08173; inhibition, % at 3 µM; CHO-hM4 cells, ACh EC80, Fluo-8 calcium fluorescence; 360,000 compounds, 0.73% hits;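 active = inhibition above its plate's cutoff, the mean inhibition of sample wells plus 3 SD, cut at about 27% in these data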;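 note: 0% = acetylcholine EC80 with DMSO and 100% = DMSO without agonist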
CHO-K1 Ca antag – M1 antagonist counterscreen hit in parental CHO-K1 cells | ATP-induced calcium, Fluo-8 fluorescence | inhibition, % at 3 µM | 360,000 compounds, 0.6% hits | AID 602250;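 active = inhibition above a per-plate cutoff, the plate's mean sample inhibition plus 3 SD, cut at about 24% in these data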;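 note: 0% = DMSO plus EC80 ATP and 100% = DMSO alone without ATP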
CHO-K1 Ca ag – counter-screen for M1 agonists: effect in parental CHO-K1 cells | 360,000 compounds, 0.48% hits | activation, % at 3 µM | AID 602248 | Fluo-8 calcium fluorescence; scaled to maximal ATP response, vehicle zero; in the data active = activation above about 15%;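 note: untransfected CHO-K1 host cells lacking M1 receptor as counterscreen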
M4 PAM – CHRM4 positive allosteric modulation. P08173. CHO-K1 hM4/Gqi5, Fluo-8 calcium fluorescence, ACh EC20; 0% = ACh EC20, 100% = maximal ACh. AID 624126. activation, % at 3 µM. 360,000 compounds, 0.4% hits;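 active = activation above its plate's cutoff, the mean activation of sample wells plus 3 SD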
* hit, by the source's call.

SMILES	CHO-K1 Ca PAM	CHRM4 agonist	M4 antag	CHO-K1 Ca antag	CHO-K1 Ca ag	M4 PAM
CC(=O)c1ccccc1OC(=O)c1ccco1	-4	1	-13	7	0	23*
C/C=C1\NC(=O)[C@H](CC(N)=O)N(C)C(=O)C([C@@H](C)O)NC(=O)C(CCCc2ccc(OC)cc2)NC(=O)[C@H](C(C)C)NC(=O)/C(=C\C)NC(=O)[C@H](O)[C@@H](C[C@@H](O)CCCCCCC)NC(=O)[C@H](C)NC(=O)CN(C)C(=O)[C@H](CCC(N)=O)NC1=O (some centres undefined)	2	-1	11	-8	0	-4
COc1ccc(C[C@H]2CN3C(=NC[C@@H]3Cc3ccc(O)cc3)N2C[C@H](C)NC(=O)CCC2CCCCC2)cc1	2	-1	22	-9	0	-15
Cc1ccc(S(=O)(=O)N2CCC(C(=O)N3Cc4ccccc4C3)CC2)cc1	17	3	-10	-6	1	22*
Fc1cccc(F)c1C(Nc1nncs1)Nc1nncs1	4	0	0	-12	1	17
CC(C)(C)C(=O)Nc1nc(-c2ccc3c(c2)OCO3)cs1	-13	5	0	-1	15*	2
CCn1c(SCC(=O)N/N=C/c2ccc(C)o2)nnc1-c1ccccc1	-7	-1	-9	28*	-1	11
CCN(CC)c1ccc(/C=C/C(=O)c2ccc(Br)cc2)cc1	-4	94*	67*	73*	111*	-17
COC(=O)c1cc(S(=O)(=O)N2CCC(c3ccccc3)C2)c[nH]1 (centres undefined)	-4	6	6	3	8	-2
O=C(NCc1ccc(F)cc1)C1C2C=CC3(CN(Cc4cccnc4)C(=O)C13)O2 (centres undefined)	11	2	-8	-12	0	28*
CCOc1cc(/C=C2\SC(=S)N(Nc3ccccc3)C2=O)ccc1O	-2	21	25	21	13	-17
COc1ccc(S(=O)(=O)N(C)C[C@@H]2OCCCC[C@@H](C)Oc3ccc(NC(=O)NC(C)C)cc3C(=O)N([C@H](C)CO)C[C@@H]2C)cc1	14	0	0	-5	0	4
C/C(=N\OCC(=O)N/N=C/c1ccc(C)cc1O)c1cccs1	-6	1	-7	23	0	6
COc1cc(C(=O)OCc2cc(=O)oc3c(C)c(C)ccc23)ccc1OC(F)F	23	3	-9	-7	10	7
COC(=O)CCC(C(=O)CN1C(=O)c2ccccc2C1=O)N1C(=O)c2ccccc2C1=O (centres undefined)	-22	3	-2	6	0	-5
Cc1ccnc(N2CCCC(C(=O)Nc3cccc(C)c3C)C2)n1 (centres undefined)	-7	0	-2	-13	1	-3
COc1ccc(CN2CCNC(=O)C2CC(=O)NC2CCCCCCC2)cc1OC (centres undefined)	23	2	36*	-15	4	-26
CCCCC(OC(=O)c1ccco1)C(=O)NCc1ccc(C)cc1 (centres undefined)	9	-1	5	1	0	-5
Cc1ccc(C(=O)COC(=O)CNC(=O)c2ccccc2)s1	-12	1	-6	3	0	22*
CCOC(=O)N1CCN(C(=O)COC(=O)COc2c(C)cc(C)cc2C)CC1	2	1	-15	-4	0	24*
COc1cccc(CNS(=O)(=O)c2c(C)nc3sccn3c2=O)c1	1	8	-3	2	2	0
CCN(CC)CC(=O)N1c2ccccc2Sc2ccccc21	3	1	84*	-12	1	-18
O=C(c1cc2ccccc2cc1O)N1CCCC1	2	1	-14	1	19*	7
O=[N+]([O-])c1cc2c(cc1CN1CCN(CCOCCO)CC1)OCO2	3	0	-8	-2	0	-6
COc1ccc(NC(=O)CN2CCN(C3c4ccccc4-c4ccccc43)CC2)cc1	53*	0	-1	-27	2	0
SMILES	CHO-K1 Ca PAM	CHRM4 agonist	M4 antag	CHO-K1 Ca antag	CHO-K1 Ca ag	M4 PAM
COc1cccc(-c2c(C(=O)N/N=C/c3ccco3)nnn2-c2nonc2N)c1	0	5	0	-5	16*	2
COc1ccc(NC(=O)N2c3ccc(OC)cc3C(C)=CC2(C)C)cc1	7	0	4	25*	0	-9
O=c1c2ccccc2ncn1-c1ccc([N+](=O)[O-])cc1[N+](=O)[O-]	-20	18	2	2	19*	-8
O=c1c(-c2ccco2)[n+]([O-])c2ccccc2n1OCc1ccccc1[N+](=O)[O-]	15	2	-6	-3	1	3
CCOc1ccccc1N1CCN(C(=S)NCc2ccc(Cl)cc2)CC1	13	12	-2	-3	18*	-14
CCCOc1ccc(C(=O)N2CCCC2C(=O)O)cc1 (centres undefined)	14	3	-6	-31	0	19*
CCCCn1nnnc1C1(C)CCC(=O)N1CCc1ccc(OC)c(OC)c1 (centres undefined)	0	1	2	3	10	2
Cc1ccc(/C=N/N2CCN(Cc3cccc4ccccc34)CC2)o1	13	-3	29*	-8	0	2
Cc1ccc(NS(=O)(=O)c2ccc(C(=O)OCC(=O)Nc3cc(C)on3)cc2)cc1	24	19	7	2	19*	-5
O=C(c1ccccc1)c1nn(-c2ccccc2)c(=O)cc1C(F)(F)F	2	-2	-10	-14	-1	3
CN(C)c1ccc(/C=C/C(=O)c2c(O)c3ccccc3oc2=O)cc1	9	6	6	3	32*	-13
Cc1c(NC(=O)c2ccc(NS(=O)(=O)c3ccc(F)c(F)c3)cc2)c(=O)n(-c2ccccc2)n1C	7	0	6	-6	0	5
CCC1CCCCN1S(=O)(=O)c1ccc(S(=O)(=O)N(Cc2ccccn2)CC2CCCO2)cc1 (centres undefined)	13	6	6	-8	3	-16
CN1CCN(CCC=C2c3ccccc3Sc3ccc(S(=O)(=O)N(C)C)cc32)CC1	-3	8	10	-3	2	-13
CC1(O)c2ccccc2C(=O)N1Cc1ccccc1 (centres undefined)	-6	-4	-11	27*	-1	16
CCOc1ccccc1C(=O)OCC(=O)NCC1CCCCC1	2	-3	42*	-1	1	-9
C[C@]12CCC(=O)C=C1CCC1C2CC[C@@]2(C)C1CCC21OCCO1 (some centres undefined)	12	2	-1	-16	0	1
COc1ccc(CNc2ncnc3c2[nH]c2cc(OC)c(OC)cc23)cc1	-26	16	4	14	3	-7
O=S1(=O)CC(N2CCCC2)CN1Cc1cn(Cc2ccccc2)nn1 (centres undefined)	12	1	-5	-14	1	5
CCOc1cc(NC(=S)Nc2ccc(Cl)cc2)c(OCC)cc1NC(C)=O	-6	4	-6	-4	2	8
CCCN=C1N(C)C[C@@H]2[C@@H]3C(=O)N(C)C(=O)[C@@H]3[C@](CC)(C(=O)OC)N12	22	0	2	-9	2	3
O=c1c2ccccc2nc2n1CCC2	6	1	6	-7	0	2
CSCCC(NC(=O)c1ccccc1Cl)C(=O)N1CCN(c2ccccn2)CC1 (centres undefined)	3	1	0	-3	2	5
